Results as given in the supplement of paper PMC8773631.
Counter-ions that a name gives are not always drawn. ± gives the uncertainty stated by the source.

system: NCC-MFS5-C1; assay: cell viability relative to DMSO control; higher = less growth inhibition; conditions: 10 µM; treatment time: 3 days
Description: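 NCC-MFS5-C1 myxofibrosarcoma cells (1x10^4 per well, 384-well) were treated on day 2 with 10 µM of each drug. On day 5, viability was read by CCK-8 absorbance at 450 nm and normalised to the DMSO control (%), n = 2.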

Row | SMILES | cell viability [%]
1 | N.N.[Cl][Pt][Cl] [Cisplatin] | 79.1 ± 4.2
2 | O=P1(NCCCl)OCCCN1CCCl (configuration not stated) [Ifosfamide] | 79.9 ± 6.8
3 | NCCCNCCSP(=O)(O)O [Amifostine] | 103 ± 3
4 | Cn1c(CCCC(=O)O)nc2cc(N(CCCl)CCCl)ccc21 [Bendamustine HCl] | 66.3 ± 8.2
5 | C=CCN1CC[C@]23c4c5ccc(O)c4O[C@H]2C(=O)CC[C@@]3(O)[C@H]1C5 [Naloxone HCl] | 72.1 ± 2.9
6 | C=C1C[C@@H]2[C@H](CC[C@]3(C)C(=O)CC[C@@H]23)[C@@]2(C)C=CC(=O)C=C12 [Exemestane] | 100 ± 4.3
7 | O=P1(N(CCCl)CCCl)NCCCO1 (configuration not stated) [Cyclophosphamide Monohydrate] | 85.6 ± 2.8
8 | Cc1c(N)nc(C(CC(N)=O)NCC(N)C(N)=O)nc1C(=O)NC(C(=O)NC(C)C(O)C(C)C(=O)NC(C(=O)NCCc1nc(-c2nc(C(=O)NCCC[S+](C)C)cs2)cs1)C(C)O)C(O[C@@H]1O[C@@H](CO)[C@@H](O)[C@H](O)[C@@H]1O[C@H]1O[C@H](CO)[C@@H](O)[C@H](OC(N)=O)[C@@H]1O)c1cnc[nH]1 (some centres not stated) [Bleomycin Sulfate] | 78.3 ± 12
9 | C/C=C(\C)C(=O)N[C@@H](c1ccccc1)[C@@H](O)C(=O)O[C@H]1C[C@@]2(O)[C@@H](OC(=O)c3ccccc3)[C@@H]3[C@]4(OC(C)=O)CO[C@@H]4C[C@H](O)[C@@]3(C)C(=O)[C@H](OC(C)=O)C(=C1C)C2(C)C [Cephalomannine] | 50.2 ± 8.7
10 | CC(=O)OC12COC1CC(O)C1(C)C(=O)C(O)C3=C(C)C(O)CC(O)(C(OC(=O)c4ccccc4)C21)C3(C)C (configuration not stated) [10-Deacetylbaccatin-III] | 86.6 ± 0.96
11 | CC[C@@]1(O)C(=O)OCc2c1cc1n(c2=O)Cc2cc3ccccc3nc2-1 [Camptothecin] | 52.5 ± 6.1
12 | O=C(O)CCCc1ccc(N(CCCl)CCCl)cc1 [Chloroambucil] | 99.4 ± 29
